Test results: PubChem BioAssay (Tox21)
Inconclusive results are not listed. Calls of active or inactive are those of the source. Calls come from the whole dose curve; as a rule, active = well fitted cell-killing curve with a large enough effect in the repeat runs (not every such curve was filed as active); inconclusive = weak or mixed curves, or effect the other way; inactive = no such curve, though single readings can be large or run the other way.

assay: qHTS assay to identify small molecule antagonists of the farnesoid-X-receptor (FXR) signaling pathway - cell viability counter screen (AID 743221); settings: FXR-bla HEK293T viability, CellTiter-Glo luminescence, 16 h; series mostly up to 62.6 µM; note: nearly all actives have a fitted effect of over 50% in size
Excerpt: National Center for Advancing Translational Sciences [NCATS]
NIH Chemical Genomics Center [NCGC]
U.S. Environmental Protection Agency [EPA]
National Institutes of Environmental Health Sciences [NIEHS]
National Toxicology Program [NTP]
U.S. Food and Drug Administration [FDA]
The farnesoid-X-receptor (FXR), a nuclear hormone receptor, is highly expressed in liver, intestine, kidney and adrenal cortex. Natural ligands of FXR are the bile acids (Cholic acid, Chenodeoxy cholic acid etc). FXR is an important regulator of diverse metabolic pathways, including the bile acid homeostasis, lipid and glucose metabolisms. FXR regulates the expression of target genes by binding either as a monomer or as a heterodimer with the retinoid X receptor (RXR). Numerous studies have reported that FXR exerts protective function during cholestasis, diabetes, liver regeneration, and cancer. To identify compounds that inhibit FXR signaling, GeneBLAzer FXR-UAS-bla HEK 293T cell line (Invitrogen, Carlsbad, CA) containing a beta-lactamase reporter gene under the control of a UAS response element was used to screen the Tox21 10K compound library. The cytotoxicity of the Tox21 compound library against the FXR-bla cell line was tested in parallel by measuring the cell viability using CellTiter-Glo assay in the same wells.
Tox21 Assay Protocol Summary:
FXR-bla cells were dispensed at 5000 cells/5uL/well in 1536-well black wall/clear bottom plates using a Multidrop Combi (Thermo Fisher Scientific, Waltham, MA) dispenser. After the assay plates were incubated at 37 C and 5% CO2 for 5 h, 23 nL of compounds dissolved in DMSO, positive controls or DMSO only was transferred to the assay plate by a Pintool station (Kalypsys, San Diego, CA), followed by addition of 1 uL Chenodeoxycholic acid (50 uM, final concentration in the wells). The assay plates were incubated at 37C for 16 h. After 1 uL of LiveBLAzerTM B/G FRET substrate was added using a Bioraptr Flying Reagent Dispenser (FRD) workstation (Beckman Coulter, Indianapolis, IN), the plates were incubated at room temperature for 2 h, and fluorescence intensity was measured by an Envision plate reader (PerkinElmer, Shelton, CT). For cell viability readout that measures cytotoxicity, 4uL/well of CellTiter-Glo reagent was added into the assay plates using a Bioraptr FRD. After 30 min incubation at room temperature, the luminescence intensity in the plates was measured using a ViewLux plate reader (PerkinElmer).

SMILES | outcome
CCCOc1ccc2c(c1)CC[C@@H]1[C@@H]2CC[C@]2(C)C(OC)CC[C@@H]12 (stereo not given in full) | inactive
O=C1CCCCCCCCCCC(=O)OCCO1 | inactive
NC(=O)NS(=O)(=O)c1ccc(Cl)cc1 | inactive
FC(F)(F)C(F)(F)C(F)(F)C(F)(F)C(F)(F)C(F)(F)C(F)(F)C(F)(F)Br | inactive
CC1(C)S[C@@H]2[C@H](NC(=O)C(C(=O)O)c3ccccc3)C(=O)N2[C@H]1C(=O)O (stereo not given in full) | inactive
COc1cc(Cl)ccc1Cl | inactive
Cc1onc(-c2ccccc2)c1C(=O)Cl | inactive
CCCN(CCC)C(=O)C(CCC(=O)O)NC(=O)c1ccccc1 (stereo not given) | inactive
COc1ccc(S(=O)(=O)Nc2nnc(CC(C)C)s2)cc1 | inactive
CC(=O)Oc1cc(C(C)C)c(OCCN(C)C)cc1C | inactive
COC(=O)N[C@H](C(=O)N[C@@H](Cc1ccccc1)[C@@H](O)CN(Cc1ccc(-c2ccccn2)cc1)NC(=O)[C@@H](NC(=O)OC)C(C)(C)C)C(C)(C)C | inactive
COC(=O)c1ccc2cc(C(=O)OC)ccc2c1 | inactive
Cc1cccc(C)c1NC(=O)CN1CCCCCC1 | inactive
C[C@]12C(=O)OC(=O)[C@H]1[C@H]1C=C[C@@H]2C1 | inactive
C[C@]12CCC(=O)C=C1CC[C@@H]1[C@@H]2CC[C@@]2(C)[C@H]1CC[C@]2(O)C(=O)CO | inactive
CO[C@@]1(NC(=O)CSCC#N)C(=O)N2C(C(=O)O)=C(CSc3nnnn3C)CS[C@@H]21 | inactive
CC[C@H]1CC[C@H](NCc2cc3c(cc2OC)[C@H]2C[C@H]2C(=O)N3C)[C@H](c2ccccc2)N1 | inactive
CCCC(CCC)(C(=O)OCC)C(=O)OCC | inactive
COC(C)CCO (stereo not given) | inactive
CCOC(=O)c1cc(=O)c2c(OCC(COc3cccc4oc(C(=O)OCC)cc(=O)c34)OC(=O)[C@@H](N)CCCCN)cccc2o1 | inactive

SMILES | outcome
CC1=C(O)C(=O)OC1C (stereo not given) | inactive
C[C@@H](N)C(=O)O | inactive
Cc1cc(S(=O)(=O)O)c(N)cc1Cl | inactive
CCC1(C)NC(=O)NC1=O (stereo not given) | inactive
Cc1ccc([N+](=O)[O-])c(N)c1 | inactive
CCOc1ccc(NS(=O)(=O)c2ccc(N)cc2)nn1 | inactive
CN(C)C(=O)NC1(c2ccccc2)CCN(CCC[C@]2(c3ccc(Cl)c(Cl)c3)CCCN(C(=O)c3ccccc3)C2)CC1 | inactive
CC(C)S | inactive
CC(C)OC(C)C | inactive
CC(C)(C)c1ccc(OC(=O)c2ccccc2O)cc1 | inactive
CC1=CC(=O)CC(C)(C)C1=O | inactive
CCOC(=O)[C@H](CCc1ccccc1)N[C@@H](C)C(=O)N1Cc2cc(OC)c(OC)cc2C[C@H]1C(=O)O | inactive
CC(C)(C)c1cccc(O)c1 | inactive
CC(=O)OC(C)OC(C)=O | inactive
Nc1ccc2ccccc2c1S(=O)(=O)O | inactive
Cc1nnc(SCC2=C(C(=O)O)N3C(=O)[C@@H](NC(=O)Cn4cnnn4)[C@H]3SC2)s1 | inactive
CC1=C(CC(=O)O)c2cc(F)ccc2/C1=C\c1ccc(S(C)(=O)=O)cc1 | inactive
CCCCC(=O)O[C@]1(C(=O)CO)[C@H](C)C[C@H]2[C@@H]3CCC4=CC(=O)C=C[C@]4(C)[C@@]3(F)[C@@H](O)C[C@@]21C | inactive
NC1=NCC2c3ccccc3Cc3ccccc3N12 (stereo not given) | inactive
CCCCc1ccc2nc(NC(=O)OC)[nH]c2c1 | inactive
